Compound activity deposited in PubChem by Johns Hopkins Ion Channel Center.
KCNQ2 inh = rat KCNQ2 potassium channel inhibitors, primary screen, cell-based, CHO-K1, FluxOR thallium flux, B-score | Potassium voltage-gated channel subfamily KQT member 2 (Rattus norvegicus), O88943 | 20 min; active compounds read low | B-score at 10 µM | actives 1.1% (n = 310,000) | AID 2156, 2009;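 active = fluorescence ratio B-score at most minus 3 library SDs, with starting brightness B-score within 2 library SDs, cut at about -5.5 in these data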
Target sequence (O88943 whole entry, looked up): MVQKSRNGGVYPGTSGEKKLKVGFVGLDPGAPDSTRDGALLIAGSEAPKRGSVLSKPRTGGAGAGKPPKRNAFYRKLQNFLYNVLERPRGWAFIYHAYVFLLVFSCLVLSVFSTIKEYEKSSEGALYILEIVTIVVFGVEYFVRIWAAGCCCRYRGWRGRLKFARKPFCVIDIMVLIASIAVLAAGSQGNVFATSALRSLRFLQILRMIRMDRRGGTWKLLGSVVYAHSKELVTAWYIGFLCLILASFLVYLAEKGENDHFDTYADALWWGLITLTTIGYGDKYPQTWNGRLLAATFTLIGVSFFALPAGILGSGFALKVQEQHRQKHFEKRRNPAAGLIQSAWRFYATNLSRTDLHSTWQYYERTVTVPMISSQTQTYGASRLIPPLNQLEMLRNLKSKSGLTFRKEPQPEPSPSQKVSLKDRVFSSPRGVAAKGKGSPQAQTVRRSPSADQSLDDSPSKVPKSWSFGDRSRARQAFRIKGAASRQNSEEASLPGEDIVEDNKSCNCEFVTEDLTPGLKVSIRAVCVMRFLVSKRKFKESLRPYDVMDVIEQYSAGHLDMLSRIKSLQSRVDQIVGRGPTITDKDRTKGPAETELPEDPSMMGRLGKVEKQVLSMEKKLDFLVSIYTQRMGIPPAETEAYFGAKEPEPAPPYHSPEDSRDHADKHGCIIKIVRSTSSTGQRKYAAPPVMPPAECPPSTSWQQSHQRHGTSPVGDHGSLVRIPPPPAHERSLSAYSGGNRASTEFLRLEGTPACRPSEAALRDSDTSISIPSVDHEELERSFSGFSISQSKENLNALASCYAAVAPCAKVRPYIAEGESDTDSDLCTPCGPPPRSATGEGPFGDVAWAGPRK
KCNQ2 enhance = potentiators of rat KCNQ2 potassium channel. CHO-K1 KCNQ2, FluxOR thallium flux fluorescence; active compounds read high. B-score at 10 µM. Potassium voltage-gated channel subfamily KQT member 2 (Rattus norvegicus), O88943. actives 0.54% (n = 310,000);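 active = fluorescence ratio B-score at least 3 SD of library B-scores, with initial fluorescence B-score within 3 of them, cut at about 5.3 in these data; same plate scores as AID 2156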;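 note: B-score of peak minus minimum over baseline fluorescence ratio after K+ and Tl+ stimulus; positive B-score means potentiation of KCNQ2 with more thallium influx and brighter signal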
Kir21 confirm = mouse Kir2.1 channel blockers, retest, confirmation, cell-based, FluxOR thallium flux, duplicate | Tl flux remaining, % of negative control (active compounds read low), % at 10 µM | actives 41% (n = 2,300) | AID 2032, 2009 | shares compounds with KCNQ2 enhance | Kir2.1-expressing cells, FluxOR thallium flux fluorescence; active compounds read low;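 active = Primary-screen hit whose thallium flux fell at least 3 control SD below untreated wells in both duplicates, with normal baseline fluorescence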;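 note: 0% = blank wells without stimulus and 100% = stimulated no-compound controls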
HEK293 Tl flux = alters thallium flux in parental HEK293 cells, Kir2.1 counter-screen; shares compounds with KCNQ2 enhance; FluxOR thallium flux fluorescence; 0% = unstimulated blank wells; FluxOR signal as % of negative control (100 = no effect), % at 10 µM; actives 19% (n = 2,300); AID 2105;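 active = dye signal at least 3 control SD above or below untreated wells in both duplicates, raw fluorescence within 3, either direction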;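 note: percent is based on the flux ratio of peak minus minimum fluorescence over baseline F0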
CHO-K1 ctr = nonspecific thallium flux increase in parental CHO-K1, confirmation, counter-screen for KCNQ2 potentiator project, cell-based, FluxOR thallium flux, duplicate. activity increase over 3SD of controls, % at 10 µM. parental CHO-K1 cells, FluxOR thallium flux fluorescence; zero = vehicle mean+3SD, 100% = vehicle-minus-blank window. actives 43% (n = 1,200). shares compounds with KCNQ2 enhance;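 active = signal rise of at least 3 SD above the untreated control mean, in both duplicate wells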;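 note: counter screen of KCNQ2 potentiator hits so any rise reflects channel-independent effects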
KCNQ1 pot spec = human KCNQ1 channel potentiation off-target, confirmation, selectivity assay for KCNQ2 potentiator project, cell-based, CHO, FluxOR thallium flux. shares compounds with KCNQ2 enhance. CHO KCNQ1 stable, FluxOR thallium flux fluorescence; beyond 3SD, as % of vehicle-control signal. actives 28% (n = 1,200). activation over 3SD threshold, % at 10 µM. AID 2283, 2010;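 active = fluorescence ratio rise of at least 3 SD of vehicle wells above their mean, in both replicate wells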;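 note: 0% = vehicle mean plus 3 SD and 100% = vehicle minus unstimulated blank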
KCNQ2 pot conf = rat KCNQ2 channel potentiators, confirmation, cell-based, CHO, FluxOR thallium flux, duplicate; shares compounds with KCNQ2 enhance; CHO-KCNQ2 cells, FluxOR thallium flux fluorescence; potentiation, less the hit threshold, % at 10 µM; actives 68% (n = 1,200); AID 2287, 2010;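 active = fluorescence ratio rising 3 SD or more over the vehicle control mean in both replicates, plus primary screen hit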;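 note: peak minus minimum thallium fluorescence divided by baseline after K/Tl stimulus; 0% = vehicle mean plus 3 SD and 100% = vehicle minus unstimulated blank difference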
Kir2-1 sel = mouse Kir2.1 channel activation off-target, confirmation, selectivity assay for KCNQ2 potentiator project, cell-based, HEK293, FluxOR thallium flux; actives 2% (n = 1,200); AID 2345, 2010; HEK293 Kir2.1, FluxOR thallium flux fluorescence; activity over 3SD threshold, % at 10 µM; shares compounds with KCNQ2 enhance;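 active = fluorescence ratio rise of at least 3 SD above the vehicle-control mean, seen in both replicates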;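 note: 0% = vehicle mean plus 3 SD and 100% = vehicle minus no-stimulus blank window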
KCNQ2 W236L pot = potentiators of retigabine-insensitive KCNQ2 W236L, mechanism study for KCNQ2 potentiator project, cell-based, rat KCNQ2 W236L, CHO, automated patch clamp; current increase over 3SD of negative controls (%), active compounds read high, % at 25 µM; automated patch clamp current; actives 10% (n = 940); shares compounds with KCNQ2 enhance;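 active = current increase at least 3 SD of the untreated controls above them in both duplicate recordings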
Starred values were filed as active, the others as inactive; i = inactive; . = not tested or not shown. The list is not random: actives were taken first. Their share in the collection is about 1.6%.

SMILES	KCNQ2 inh	KCNQ2 enhance	Kir21 confirm	HEK293 Tl flux	others
CC(C)n1cnc2c(N(C)c3ccccc3)nc(N(CCN(C)C)Cc3ccccc3)nc21	i	.	48.0%*	i
Cc1ccc(-n2ncc(C(=O)Nc3cc(Cl)cc(Cl)c3)c2C2CCNCC2)cc1C	i	.	i	i
O=c1[nH]cnc2scc(-c3ccccc3)c12	i	.	.	.
CCCN(CCC)S(=O)(=O)c1ccc(Cl)c(OC)c1	i	.	55.0%*	i
C/C(=N/NC(=O)c1ccc(C)s1)c1cccc(NC(=O)c2ccoc2C)c1	i	.	.	.
Cc1ccccc1Nc1nc(NCc2ccco2)c2ccccc2n1	-6.26*	-6.26	15.5%*	i
Cc1ccc(C23CC4CC(CC(NC(=O)NCCN(C)C)(C4)C2)C3)cc1	i	.	.	.
COc1cc(CNc2cccc(F)c2)cc(Br)c1O	i	11.2*	i	i	CHO-K1 ctr=2.4*;KCNQ1 pot spec=-8.2;KCNQ2 pot conf=-5.5;Kir2-1 sel=-22.6
Cc1ccn2c(CNCC3OCCc4ccccc43)c(C(=O)N3CCCCCC3)nc2c1 (centres undefined)	i	.	.	.
COc1ccccc1-c1coc2c(CN3CCCC(C)C3)c(O)ccc2c1=O (centres undefined)	i	0.38	.	.
CC(C)c1nc(SCC(=O)c2ccc(F)cc2)c2ccccc2n1	i	10.6*	i	i	CHO-K1 ctr=-9.3;KCNQ1 pot spec=-3.8;KCNQ2 pot conf=36.0*;Kir2-1 sel=-39.8;KCNQ2 W236L pot=i
CCN(CC)S(=O)(=O)c1ccc(N2CCOCC2)c(NC(=O)CC(C)(C)C)c1	i	.	.	.
CC1CCN(CCCNC(=O)c2ccc(CSCc3cccc(Cl)c3)o2)CC1	i	.	37.0%*	i
CC1CN(C(=O)CCC(=O)NCCCN2CCN(Cc3ccccc3)CC2)c2cc(Cl)ccc2O1 (centres undefined)	i	.	61.0%*	i
COC(=O)c1ccccc1NC(=O)c1cn(-c2ccc(C)c(C)c2)c(=O)c2ccccc12	i	.	.	.
Cc1cc(C)c(NC(=O)c2ccc3c(c2)CCN3S(C)(=O)=O)c(C)c1	i	2.75	.	.
Cc1ccc2c(c1)c1c(n2CC(O)CNC2CCCCC2)CCCC1 (centres undefined)	i	.	51.0%*	i
C/C=C/c1ccc(OCC(O)CN(C)Cc2ccc(SC)cc2)c(OC)c1 (centres undefined)	i	.	i	i
Cc1cc(C)cc(NS(=O)(=O)c2c(C(=O)N3CCOCC3)c(C)n(C)c2C)c1	i	0.8	.	.
O=C(C1CCCN1S(=O)(=O)c1ccc(Cl)cc1)N1CCCCC1 (centres undefined)	i	1.3	.	.
CCc1cccc(C)c1NC(=O)COC(=O)C1CCN(S(=O)(=O)c2ccccc2)CC1	i	1.87	.	.
Cc1ccc(S(=O)(=O)C2(C(=O)N3CCN(c4ccccc4F)CC3)CC2)cc1	i	.	.	.
Cc1cc2c(cc1S(=O)(=O)N1CC(C)CC(C)C1)OCC(=O)N2 (centres undefined)	i	1.72	.	.
Cc1c(NC(=O)COC(=O)c2ccc(Br)o2)c(=O)n(-c2ccccc2)n1C	i	.	i	i
Cc1cccc(/C=N\NC(=O)c2ccc(Cl)cc2)c1O	i	2.47	.	.
SMILES	KCNQ2 inh	KCNQ2 enhance	Kir21 confirm	HEK293 Tl flux	others
CCCCCCCC(=O)N/N=C/c1ccco1	i	10.5*	i	i	CHO-K1 ctr=0.0*;KCNQ1 pot spec=2.6*;KCNQ2 pot conf=59.4*;Kir2-1 sel=-37.2;KCNQ2 W236L pot=i
Clc1ccc(OCCOCCNCc2ccccc2)cc1Cl	i	.	22.5%*	i
COc1ccc(OC)c(C(C)NC(=O)C23CC4CC(CC(C4)C2)C3)c1 (centres undefined)	i	4.81	.	.
CC(C)(C)c1nn(-c2ccccc2)c2[nH]c(=O)c(C=O)cc12	i	6.8*	i	i	CHO-K1 ctr=4.4*;KCNQ1 pot spec=12.4*;KCNQ2 pot conf=-4.9;Kir2-1 sel=-42.0
COc1ccc(CCNc2nc(C)nc3c2nnn3Cc2ccccc2)cc1OC	i	0.19	.	.
O=C1CN(C(=O)CCCc2c[nH]c3ccccc23)c2ccccc2N1	i	.	50.5%*	i
Cc1cc(C)c2ccc(/C=N/O)nc2c1O	i	11.6*	i	i	CHO-K1 ctr=146.6*;KCNQ1 pot spec=12.0*;KCNQ2 pot conf=-3.2;Kir2-1 sel=-17.3;KCNQ2 W236L pot=i
Cc1ccc(/C=N/n2c(COc3ccccc3)n[nH]c2=S)cc1	i	.	.	.
COC(=O)C1=C(C)N(c2ccc(OC)c(OC)c2)C(=O)/C1=C\c1ccco1	i	0.96	.	.
Cc1ccc(C)c(S(=O)(=O)Nc2ccc(C(=O)N3CCC3)cc2)c1	i	.	.	.
COc1ccccc1OCCNS(=O)(=O)c1ccc2oc3ccccc3c2c1	i	.	.	.
C=CCNCCCOc1ccc(Cl)cc1C(C)(C)C	i	.	27.5%*	i
CCc1ccc(CN(C)C(C)C(=O)NCc2ccccc2)cc1 (centres undefined)	i	.	.	.
O=C(O)CCc1ccc(-c2ccc(F)cc2)n1CC(=O)O	i	.	.	.
COc1ccc(/C=C/C(=O)CC(O)(c2ccccc2)C(F)(F)F)cc1 (centres undefined)	i	.	.	.
O=C(c1cccnc1)N1CCN(c2ccc3ccccc3n2)CC1	i	1.05	.	.
Cc1c(C(=O)NCCSCc2cccc(C(F)(F)F)c2)cnn1-c1ccc(Cl)cc1	i	.	.	.
